Data from the supplement of paper PMC10849652.
The full data set covers some 7,900 targets. This sample favours those with a hit. About 0.6% of all pairs of compound and target were hits. Unmarked numbers belong to inactive results.

Legend:
Assay in all cases: log2 fold change, soluble protein after heating vs DMSO (PISA); higher = thermal stabilisation; K562 cells, 10 uM, 30 min; active = over 0.2 and 3.5 SD of the protein, either way, in both replicates (recomputed)
[1] = compound: COC1=CC=C(C=C1)CN2C=CC3=C2C=C(C=C3)C(=O)NO
Outline: (§1)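 Thermal stability values are relative to control samples and come from duplicates. They are expressed as log2 fold changes. For measurement, K562 cells (2×10^6 cells/mL) received 10 μM compound for 30 min, and aliquots were heated for 3 min over 48°C-58°C, pooled, and extracted at 4°C in PBS with 0.5% NP-40. Soluble protein, the supernatant after 21,000xg for 90 min, was quantified by TMTpro 16plex LC-MS/MS with equalised channel sums.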

filanesib = compound: CON(C)C(=O)N1N=C(c2cc(F)ccc2F)S[C@@]1(CCCN)c1ccccc1 [filanesib]
Outline: as §1

zotarolimus = compound: CO[C@H]1C[C@@H]2CC[C@@H](C)[C@@](O)(O2)C(=O)C(=O)N2CCCC[C@H]2C(=O)O[C@H]([C@H](C)C[C@@H]2CC[C@H](n3cnnn3)[C@H](OC)C2)CC(=O)[C@H](C)/C=C(\C)[C@@H](O)[C@@H](OC)C(=O)[C@H](C)C[C@H](C)/C=C/C=C/C=C/1C [zotarolimus]
Outline: as §1

idasanutlin = compound: COc1cc(C(=O)O)ccc1NC(=O)[C@@H]1N[C@@H](CC(C)(C)C)[C@](C#N)(c2ccc(Cl)cc2F)[C@H]1c1cccc(Cl)c1F [idasanutlin]
Outline: as §1

alisertib = compound: COc1cc(Nc2ncc3c(n2)-c2ccc(Cl)cc2C(c2c(F)cccc2OC)=NC3)ccc1C(=O)O [alisertib]
Outline: as §1

[2] = compound: COc1cc2nc(-c3cc(F)ccc3O)nc(N[C@@H]3CNC[C@H]3C(C)(C)O)c2cc1OC
Outline: as §1

gefitinib = compound: COc1cc2ncnc(Nc3ccc(F)c(Cl)c3)c2cc1OCCCN1CCOCC1 [gefitinib]
Outline: as §1

[3] = compound: COc1cccc2cc(-c3nc([C@H]4CC[C@H](C(=O)O)CC4)n4ncnc(N)c34)[nH]c12
Outline: as §1

lapatinib = compound: CS(=O)(=O)CCNCc1ccc(-c2ccc3ncnc(Nc4ccc(OCc5cccc(F)c5)c(Cl)c4)c3c2)o1 [lapatinib]
Outline: as §1

pictilisib = compound: CS(=O)(=O)N1CCN(Cc2cc3nc(-c4cccc5[nH]ncc45)nc(N4CCOCC4)c3s2)CC1 [pictilisib]
Outline: as §1

[4] = compound: CS(=O)(=O)c1ccc(-c2cnc(N)c(C(=O)Nc3ccccc3)n2)cc1
Outline: as §1

crizotinib = compound: C[C@@H](Oc1cc(-c2cnn(C3CCNCC3)c2)cnc1N)c1c(Cl)ccc(F)c1Cl [crizotinib]
Outline: as §1

[5] = compound: C[C@@H]1COCCN1C2=NC(=NC(=C2)C3(CC3)S(=O)(=O)C)C4=C5C=CNC5=CC=C4
Outline: as §1

[6] = compound: C[C@H](C1=CC=C(C=C1)C(=O)NC2=C3C=CNC3=NC=C2)N
Outline: as §1

duvelisib = compound: C[C@H](Nc1ncnc2nc[nH]c12)c1cc2cccc(Cl)c2c(=O)n1-c1ccccc1 [duvelisib]
Outline: as §1

gandotinib = compound: Cc1cc(Nc2cc(CN3CCOCC3)c3nc(C)c(Cc4ccc(Cl)cc4F)n3n2)n[nH]1 [gandotinib]
Outline: as §1

tozasertib = compound: Cc1cc(Nc2cc(N3CCN(C)CC3)nc(Sc3ccc(NC(=O)C4CC4)cc3)n2)n[nH]1 [tozasertib]
Outline: as §1

[7] = compound: Cc1cc(SCc2sc(-c3ccc(C(F)(F)F)cc3)nc2C)ccc1OCC(=O)O
Outline: as §1

doramapimod = compound: Cc1ccc(-n2nc(C(C)(C)C)cc2NC(=O)Nc2ccc(OCCN3CCOCC3)c3ccccc23)cc1 [doramapimod]
Outline: as §1

ispinesib = compound: Cc1ccc(C(=O)N(CCCN)[C@@H](c2nc3cc(Cl)ccc3c(=O)n2Cc2ccccc2)C(C)C)cc1 [ispinesib]
Outline: as §1

Sequence of UniProt Q8IZQ5 (Q8IZQ5 whole entry, looked up): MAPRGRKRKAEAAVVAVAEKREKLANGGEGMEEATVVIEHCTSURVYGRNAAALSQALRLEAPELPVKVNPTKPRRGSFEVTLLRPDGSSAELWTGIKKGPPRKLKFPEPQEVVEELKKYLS
Sequence of UniProt P35244 (P35244 whole entry, looked up): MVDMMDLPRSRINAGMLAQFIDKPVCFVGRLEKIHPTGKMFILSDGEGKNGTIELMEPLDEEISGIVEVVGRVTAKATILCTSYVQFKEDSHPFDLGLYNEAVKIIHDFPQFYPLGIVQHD
Sequence of UniProt Q9UKM9 (Q9UKM9 whole entry, looked up): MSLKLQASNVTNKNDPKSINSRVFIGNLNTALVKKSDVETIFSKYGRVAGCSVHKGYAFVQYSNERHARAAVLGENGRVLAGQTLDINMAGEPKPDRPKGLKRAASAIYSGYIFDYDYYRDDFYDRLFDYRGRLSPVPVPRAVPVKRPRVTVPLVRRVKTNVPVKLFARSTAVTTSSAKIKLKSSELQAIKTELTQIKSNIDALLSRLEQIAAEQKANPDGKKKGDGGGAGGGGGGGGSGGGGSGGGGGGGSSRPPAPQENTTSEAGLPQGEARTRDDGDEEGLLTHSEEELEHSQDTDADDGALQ
Sequence of UniProt P05543 (P05543 whole entry, looked up): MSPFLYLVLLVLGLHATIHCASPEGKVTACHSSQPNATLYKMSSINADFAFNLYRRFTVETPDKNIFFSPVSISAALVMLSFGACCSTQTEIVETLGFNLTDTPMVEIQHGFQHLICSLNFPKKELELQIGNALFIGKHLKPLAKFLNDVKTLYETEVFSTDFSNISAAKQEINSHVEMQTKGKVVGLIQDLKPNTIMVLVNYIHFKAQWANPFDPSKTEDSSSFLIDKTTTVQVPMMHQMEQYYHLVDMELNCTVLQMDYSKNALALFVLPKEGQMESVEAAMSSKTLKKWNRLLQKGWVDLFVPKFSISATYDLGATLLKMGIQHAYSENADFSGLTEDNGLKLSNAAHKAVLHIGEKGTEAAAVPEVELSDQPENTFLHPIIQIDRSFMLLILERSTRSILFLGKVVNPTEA
Sequence of UniProt Q96EE3 (Q96EE3 whole entry, looked up): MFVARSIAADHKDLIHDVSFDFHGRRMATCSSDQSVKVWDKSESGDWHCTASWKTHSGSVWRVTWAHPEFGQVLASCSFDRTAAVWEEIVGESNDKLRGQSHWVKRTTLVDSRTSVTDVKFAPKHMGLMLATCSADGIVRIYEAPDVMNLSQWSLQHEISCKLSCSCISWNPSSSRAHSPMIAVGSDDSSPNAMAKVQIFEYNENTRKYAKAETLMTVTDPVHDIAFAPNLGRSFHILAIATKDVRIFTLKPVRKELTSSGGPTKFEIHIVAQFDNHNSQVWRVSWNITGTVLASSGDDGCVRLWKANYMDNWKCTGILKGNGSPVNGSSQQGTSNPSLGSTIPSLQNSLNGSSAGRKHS
Sequence of UniProt Q04864 (Q04864 whole entry, looked up): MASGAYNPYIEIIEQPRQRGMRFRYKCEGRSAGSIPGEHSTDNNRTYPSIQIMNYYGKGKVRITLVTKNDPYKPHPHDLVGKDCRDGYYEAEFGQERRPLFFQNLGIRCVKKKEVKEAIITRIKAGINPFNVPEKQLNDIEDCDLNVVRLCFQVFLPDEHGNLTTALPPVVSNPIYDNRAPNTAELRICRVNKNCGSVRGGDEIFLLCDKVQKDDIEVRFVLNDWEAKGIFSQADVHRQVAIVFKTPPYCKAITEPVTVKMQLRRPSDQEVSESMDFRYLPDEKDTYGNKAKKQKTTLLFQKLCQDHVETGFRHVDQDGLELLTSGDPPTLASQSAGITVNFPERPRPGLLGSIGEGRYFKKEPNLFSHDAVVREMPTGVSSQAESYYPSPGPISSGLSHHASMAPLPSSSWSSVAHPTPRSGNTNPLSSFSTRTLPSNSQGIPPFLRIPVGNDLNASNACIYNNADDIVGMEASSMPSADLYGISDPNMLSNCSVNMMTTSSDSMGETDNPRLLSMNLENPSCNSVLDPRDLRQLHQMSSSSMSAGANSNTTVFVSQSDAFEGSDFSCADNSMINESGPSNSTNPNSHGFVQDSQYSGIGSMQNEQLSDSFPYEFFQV
Sequence of UniProt Q15758 (Q15758 whole entry, looked up): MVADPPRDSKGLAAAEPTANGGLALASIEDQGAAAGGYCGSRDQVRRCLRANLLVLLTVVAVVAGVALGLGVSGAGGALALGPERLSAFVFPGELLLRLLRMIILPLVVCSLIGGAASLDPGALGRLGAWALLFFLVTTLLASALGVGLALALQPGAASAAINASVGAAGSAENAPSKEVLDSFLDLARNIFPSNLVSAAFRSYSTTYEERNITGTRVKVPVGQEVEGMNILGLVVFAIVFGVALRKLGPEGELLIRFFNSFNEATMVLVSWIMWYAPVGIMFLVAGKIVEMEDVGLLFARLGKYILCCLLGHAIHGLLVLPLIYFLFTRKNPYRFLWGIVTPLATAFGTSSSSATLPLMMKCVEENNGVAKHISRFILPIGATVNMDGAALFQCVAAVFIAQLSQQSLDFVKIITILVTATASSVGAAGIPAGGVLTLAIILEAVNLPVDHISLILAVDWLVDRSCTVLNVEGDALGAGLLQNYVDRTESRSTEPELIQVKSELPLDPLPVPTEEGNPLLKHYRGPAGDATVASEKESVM
Sequence of UniProt Q9BVS4 (Q9BVS4 whole entry, looked up): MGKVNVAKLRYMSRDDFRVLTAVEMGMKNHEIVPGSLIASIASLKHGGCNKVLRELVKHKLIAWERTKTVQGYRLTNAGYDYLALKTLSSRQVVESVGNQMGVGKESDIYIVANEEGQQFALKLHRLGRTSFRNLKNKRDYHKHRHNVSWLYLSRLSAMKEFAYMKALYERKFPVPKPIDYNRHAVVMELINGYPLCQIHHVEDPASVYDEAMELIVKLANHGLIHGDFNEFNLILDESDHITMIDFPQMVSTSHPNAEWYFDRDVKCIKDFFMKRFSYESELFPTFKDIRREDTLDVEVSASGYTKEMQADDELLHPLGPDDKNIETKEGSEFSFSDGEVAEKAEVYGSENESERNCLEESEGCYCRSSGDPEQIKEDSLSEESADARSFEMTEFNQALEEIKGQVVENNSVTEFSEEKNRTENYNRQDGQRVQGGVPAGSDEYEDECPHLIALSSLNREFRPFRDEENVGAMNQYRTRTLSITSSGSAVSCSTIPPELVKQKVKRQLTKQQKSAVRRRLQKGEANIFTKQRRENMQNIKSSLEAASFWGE
Sequence of UniProt Q9H6H4 (Q9H6H4 whole entry, looked up): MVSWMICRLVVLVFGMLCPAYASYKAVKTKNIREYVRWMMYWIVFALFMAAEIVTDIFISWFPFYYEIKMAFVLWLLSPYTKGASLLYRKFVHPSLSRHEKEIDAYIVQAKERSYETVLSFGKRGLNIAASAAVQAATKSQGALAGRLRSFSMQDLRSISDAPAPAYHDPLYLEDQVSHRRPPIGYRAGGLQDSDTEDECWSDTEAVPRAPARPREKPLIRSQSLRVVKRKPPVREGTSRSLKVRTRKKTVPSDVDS
Sequence of UniProt Q8NEM2 (Q8NEM2 whole entry, looked up): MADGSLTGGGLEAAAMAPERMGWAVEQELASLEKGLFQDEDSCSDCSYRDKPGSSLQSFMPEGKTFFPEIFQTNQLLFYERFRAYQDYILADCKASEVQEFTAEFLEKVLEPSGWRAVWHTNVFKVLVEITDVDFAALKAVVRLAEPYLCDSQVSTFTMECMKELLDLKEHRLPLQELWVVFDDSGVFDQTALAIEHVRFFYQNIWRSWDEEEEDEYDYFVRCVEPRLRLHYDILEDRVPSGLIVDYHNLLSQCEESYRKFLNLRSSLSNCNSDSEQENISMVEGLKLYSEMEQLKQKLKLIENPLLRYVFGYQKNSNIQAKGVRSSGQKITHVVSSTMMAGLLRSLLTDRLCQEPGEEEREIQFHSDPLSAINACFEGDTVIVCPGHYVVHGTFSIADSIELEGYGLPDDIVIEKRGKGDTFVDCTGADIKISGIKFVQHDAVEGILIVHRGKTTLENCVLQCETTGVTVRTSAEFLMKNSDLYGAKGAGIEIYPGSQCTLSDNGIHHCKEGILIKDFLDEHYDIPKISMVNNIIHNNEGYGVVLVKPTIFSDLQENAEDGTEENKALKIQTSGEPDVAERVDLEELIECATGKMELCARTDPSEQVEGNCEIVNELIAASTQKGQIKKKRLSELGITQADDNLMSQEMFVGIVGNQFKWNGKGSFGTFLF
Sequence of UniProt O00767 (O00767 whole entry, looked up): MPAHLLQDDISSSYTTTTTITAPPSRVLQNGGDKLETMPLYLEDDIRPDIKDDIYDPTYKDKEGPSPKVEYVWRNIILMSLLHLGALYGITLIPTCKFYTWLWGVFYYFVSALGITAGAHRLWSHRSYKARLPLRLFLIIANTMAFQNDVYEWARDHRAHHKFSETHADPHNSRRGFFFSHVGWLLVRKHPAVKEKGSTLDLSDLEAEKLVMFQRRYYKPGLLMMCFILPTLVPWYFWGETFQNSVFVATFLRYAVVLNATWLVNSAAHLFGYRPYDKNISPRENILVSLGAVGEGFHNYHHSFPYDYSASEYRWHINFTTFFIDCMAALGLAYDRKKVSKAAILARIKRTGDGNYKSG
Sequence of UniProt Q9NSI8 (Q9NSI8 whole entry, looked up): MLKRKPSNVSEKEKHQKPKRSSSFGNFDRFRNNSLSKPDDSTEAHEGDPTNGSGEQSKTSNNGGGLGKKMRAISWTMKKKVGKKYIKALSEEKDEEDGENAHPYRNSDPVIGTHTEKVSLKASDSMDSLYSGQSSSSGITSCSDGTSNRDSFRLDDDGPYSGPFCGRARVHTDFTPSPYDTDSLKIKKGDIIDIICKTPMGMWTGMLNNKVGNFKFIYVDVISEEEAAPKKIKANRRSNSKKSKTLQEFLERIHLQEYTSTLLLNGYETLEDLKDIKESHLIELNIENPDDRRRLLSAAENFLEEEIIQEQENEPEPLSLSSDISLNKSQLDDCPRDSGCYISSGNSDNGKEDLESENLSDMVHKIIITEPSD

Target	log2 fold change [1]	log2 fold change (filanesib)	log2 fold change (zotarolimus)	log2 fold change (idasanutlin)	log2 fold change (alisertib)	log2 fold change [2]	log2 fold change (gefitinib)	log2 fold change [3]	log2 fold change (lapatinib)	log2 fold change (pictilisib)	log2 fold change [4]	log2 fold change (crizotinib)	log2 fold change [5]	log2 fold change [6]	log2 fold change (duvelisib)	log2 fold change (gandotinib)	log2 fold change (tozasertib)	log2 fold change [7]	log2 fold change (doramapimod)	log2 fold change (ispinesib)
SEH1L isoform 1 (UniProt Q96EE3)	-0.004	0.012	-0.03	-0.014	-0.024	0.025	0.015	0.038	-0.045	0.017	-0.03	0.04	-0.008	-0.028	0.016	-0.069	0.011	0.01	0.011	0.054
REEP4 (UniProt Q9H6H4)	-0.039	-0.072	-0.034	0.033	-0.07	-0.32 (active)	-0.032	-0.031	0.121	-0.175	-0.015	-0.148	-0.027	0.02	-0.013	0.001	-0.111	0.02	0.06	-0.275 (active)
RIOK2 (UniProt Q9BVS4)	-0.039	0.064	-0.017	0.01	-0.025	0.074	-0.101	-0.057	0.08	0.049	0.059	-0.057	-0.167	0.189	-0.037	0.263	-0.001	0.053	0.084	-0.019
SAMSN1 isoform 3 (UniProt Q9NSI8)	0.013	-0.021	0.034	-0.026	0.007	-0.001	0.007	-0.029	-0.009	-0.001	0.024	-0.082	0.043	-0.027	0.006	-0.077	-0.013	0.019	-0.052	-0.069
RPS21 (UniProt P63220)	-0.033	0.086	-0.021	0.031	-0.069	0.04	0.002	-0.022	-0.027	-0.01	-0.053	0.141	-0.108	0.044	-0.001	0.048	-0.005	-0.004	-0.022	0.015
REL (UniProt Q04864)	-0.006	0.051	0.004	0.033	0.068	0.062	0.148	-0.086	-0.031	-0.243	0.079	-0.04	0.005	0.02	-0.034	-0.321	0.026	0.028	-0.003	-0.088
SLC1A5 (UniProt Q15758)	-0.048	0.071	-0.052	0.031	-0.126	0.058	0.023	0.095	-0.01	0.024	0.026	0.13	0.072	-0.186	0.044	-0.105	-0.064	-0.091	-0.007	0.167
SCD (UniProt O00767)	-0.458 (active)	-0.074	-0.024	-0.001	0.014	-0.054	0.019	0.048	-0.017	-0.053	0.024	-0.2	-0.06	-0.068	0.007	-0.061	-0.07	-0.119	-0.028	-0.319
SHCBP1 (UniProt Q8NEM2)	-0.014	0.059	0.103	-0.023	0.134	0.102	0	-0.056	-0.13	-0.057	0.092	-0.077	0.043	0.119	-0.021	-0.124	0.098	0.169	0.02	-0.096
SELENOH (UniProt Q8IZQ5)	0.204	-0.077	0.035	0.02	-0.27	-0.114	-0.028	-0.038	0.08	-0.074	-0.19	0	-0.014	-0.022	-0.101	-0.12	-0.008	-0.051	-0.018	0.036
SERPINA7 (UniProt P05543)	-0.213	0.251	-0.206	0.071	0.052	0.008	-0.157	0.381	-0.017	-0.088	-0.16	0.133	-0.095	0.257	-0.201	-0.02	-0.046	-0.158	0.217	0.068
RALY (UniProt Q9UKM9)	-0.038	0.216	0.055	0.72 (active)	0.041	-0.152	-0.099	-0.148	0.22	-0.02	-0.149	-0.068	-0.138	0.316	-0.161	0.098	0.051	0.043	0.01	-0.082
RPA3 (UniProt P35244)	0.054	-0.038	0.056	-0.064	0.073	-0.05	-0.01	-0.048	0.04	0.046	-0.044	0.042	-0.162	-0.098	0.043	0.11	0.053	0.003	-0.054	0.109
RPS2 (UniProt P15880)	-0.049	0.214	-0.013	0.114	-0.1	-0.027	-0.05	-0.184	0.094	-0.143	-0.045	0.043	-0.369	0.286	-0.162	0.202	-0.007	0.007	0.131	-0.162
RPS19 (UniProt P39019)	0	0.102	-0.015	0.113	-0.114	-0.024	-0.049	-0.12	0.059	-0.137	-0.12	0.023	-0.309	0.182	-0.11	0.201	0.033	0.018	0.05	-0.081
